Screening data (PubChem BioAssay)
This is a sample that favours compounds with a hit; in the whole collection about 3.9% have one here.
BH1578 lux ind: quorum light induction in luxS cqsA deficient V. cholerae; V. cholerae BH1578 lux reporter, luminescence, 6 h; activation, % at 18.7 µM; 350,000 tested, 0.16% active; AID 588436; in the data active = activation mostly above about 9.7%, no sharp cut-off
PrPC surface inh: reduces human prion protein on the cell surface; 370,000 tested, 0.43% active; cell surface PrPC, TR-FRET read-out; inhibition, % at 13.8 µM; AID 720596; P04156; in the data active = inhibition above about 24%; note: 0% = median of the test wells and 100% = reference compound wells
3CLpro inhibitor: SARS-CoV 3CLpro protease inhibition | 290,000 tested, 0.14% active | recombinant SARS-CoV 3CLpro, quenched FRET peptide cleavage | inhibition, % at 6 µM | AID 1706 | P0C6X7; in the data active = inhibition above about 12%
GDH-TPI counter-1: GDH-TPI coupled enzyme inhibition counter-screen; GDH-TPI coupled enzyme counterscreen, NADH absorbance; inhibition, % at 4.8 µM; 360,000 tested, 1.2% active; AID 588335; in the data active = inhibition above about 30%;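 note: 0% = DMSO wells and 100% = wells lacking the enzyme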
Mtb FBA inh: Mtb fructose-bisphosphate aldolase inhibition. P9WQA3. purified M. tuberculosis FBA, fluorescence read-out. inhibition, % at 1 µM. 360,000 tested, 2.3% active. AID 588726;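 note: 0% = vehicle and 100% = reference inhibitor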
Target sequence (P9WQA3 whole entry, looked up): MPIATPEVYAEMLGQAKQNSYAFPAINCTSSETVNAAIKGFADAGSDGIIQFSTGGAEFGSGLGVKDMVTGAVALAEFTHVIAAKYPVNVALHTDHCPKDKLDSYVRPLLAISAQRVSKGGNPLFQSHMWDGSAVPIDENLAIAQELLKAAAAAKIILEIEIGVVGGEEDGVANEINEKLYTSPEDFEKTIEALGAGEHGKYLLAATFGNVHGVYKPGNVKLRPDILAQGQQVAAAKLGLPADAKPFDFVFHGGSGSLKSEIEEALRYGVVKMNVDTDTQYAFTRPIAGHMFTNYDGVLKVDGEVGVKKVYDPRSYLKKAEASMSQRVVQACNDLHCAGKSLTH
Mtb FBA inh conf: confirmation of M. tuberculosis fructose-bisphosphate aldolase inhibitors | 5,600 tested, 78% active | shares compounds with Mtb FBA inh | purified M. tuberculosis FBA, fluorescence read-out | inhibition, % at 1 µM | AID 651616;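 note: 0% = vehicle wells and 100% = reference inhibitor wells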
GDH-TPI counter-2: GDH-TPI inhibition counter-screen for FBA inhibitors; shares compounds with Mtb FBA inh; GDH-TPI coupled enzyme counterscreen, fluorescence; inhibition, % at 1 µM; 5,600 tested, 81% active; AID 652141; in the data active = inhibition above about 10%
GDH-TPI dose: counter-screen for M. tuberculosis FBA inhibitors: GDH-TPI dose response. shares compounds with Mtb FBA inh. GDH-TPI coupled enzyme assay, fluorescence, artifact counterscreen. IC50, µM. 170 tested, 79% active; call rule not given here
The depositor's hits bear a star. Cut-off read from the data, not from the text of the source, unless noted: active = inhibition above about 27%; inactive = the rest.

Cn1c2ccccc2c2ncn(Cc3ccco3)c(=O)c21 was read as BH1578 lux ind -1, PrPC surface inh -6, 3CLpro inhibitor -4, GDH-TPI counter-1 6 and Mtb FBA inh 18.
For COC(=O)c1ccc(CNC(=O)COC(=O)/C=C/c2cccc(OC)c2)cc1 the results were BH1578 lux ind inactive, PrPC surface inh 8, GDH-TPI counter-1 9, Mtb FBA inh 28*, Mtb FBA inh conf 168* and GDH-TPI counter-2 157*.
For COc1cccc(/C=C/C(=O)OCC(=O)Nc2cccc(S(=O)(=O)NC3=NCCCCC3)c2)c1 the results were BH1578 lux ind inactive, PrPC surface inh -4, GDH-TPI counter-1 0, Mtb FBA inh 36*, Mtb FBA inh conf 0 and GDH-TPI counter-2 -10.
Screening COc1ccc2c(C)c(C(=O)N3CC[C@@H](N4CCC(O)CC4)[C@H](O)C3)oc2c1 returned BH1578 lux ind inactive, PrPC surface inh -5, 3CLpro inhibitor -2, GDH-TPI counter-1 0, Mtb FBA inh 45*, Mtb FBA inh conf 105* and GDH-TPI counter-2 81*.
O=C(Oc1ccc2ccc(=O)oc2c1)C1CCCCC1 was read as BH1578 lux ind 0, PrPC surface inh 5, 3CLpro inhibitor 1, GDH-TPI counter-1 8, Mtb FBA inh 108*, Mtb FBA inh conf active and GDH-TPI counter-2 active.
For CN(CC(=O)Nc1ccc(OC(F)(F)F)cc1)C(=O)/C=C/c1cc2c(cc1[N+](=O)[O-])OCO2 the results were BH1578 lux ind -1, PrPC surface inh -9, GDH-TPI counter-1 16 and Mtb FBA inh 0.
Screening CCCCn1nnnc1C1(C)CCC(=O)N1Cc1ccco1 (centres undefined) returned PrPC surface inh -6.
`COc1ccc2oc(C(=O)OCC(=O)N(C)Cc3ccccc3)c(C)c2c1` gave BH1578 lux ind -1, PrPC surface inh 1, GDH-TPI counter-1 2, Mtb FBA inh 31*, Mtb FBA inh conf 158* and GDH-TPI counter-2 168*.
`COc1ccc2[nH]c3c(=O)n4c(nc3c2c1)SCC4` gave BH1578 lux ind inactive, PrPC surface inh 4, 3CLpro inhibitor 0, GDH-TPI counter-1 8, Mtb FBA inh 50*, Mtb FBA inh conf 12 and GDH-TPI counter-2 10.
Screening COCCCNC(=O)Cn1cc(/C=C(\C#N)C(=O)NC2CC2)c2ccccc21 returned BH1578 lux ind 0, PrPC surface inh -10, 3CLpro inhibitor -6, GDH-TPI counter-1 21 and Mtb FBA inh -3.
O=c1oc2ccccc2cc1-c1ccccc1 was read as BH1578 lux ind inactive, PrPC surface inh -1, 3CLpro inhibitor -2, GDH-TPI counter-1 17, Mtb FBA inh 31*, Mtb FBA inh conf 11, GDH-TPI counter-2 2 and GDH-TPI dose 5.2*.
For CCOC(=O)N1CCN(C(=O)COc2ccc3c(c2)C(=O)CC(C)(C)O3)CC1 the results were BH1578 lux ind -4, PrPC surface inh -5, 3CLpro inhibitor 0, GDH-TPI counter-1 4, Mtb FBA inh 41*, Mtb FBA inh conf 134* and GDH-TPI counter-2 114*.
For O=C(NCCCN1CCOCC1)c1cc2c(=O)[nH]c3ccccc3c2s1 the results were BH1578 lux ind inactive, PrPC surface inh -6, 3CLpro inhibitor -4, GDH-TPI counter-1 21, Mtb FBA inh 88*, Mtb FBA inh conf 36* and GDH-TPI counter-2 24*.
Screening O=c1ccc2ccc(OCCOc3cccc(Cl)c3)cc2o1 returned BH1578 lux ind 0, PrPC surface inh 4, 3CLpro inhibitor 4, GDH-TPI counter-1 11, Mtb FBA inh 49*, Mtb FBA inh conf 173* and GDH-TPI counter-2 157*.
Screening Cc1cc(C)cc(OC(C)C(=O)NCCCn2ccnc2)c1 (centres undefined) returned BH1578 lux ind 0, PrPC surface inh 0, 3CLpro inhibitor 0, GDH-TPI counter-1 -5 and Mtb FBA inh 1.
COCCCNC(=O)CCc1c(C)nc2c(c(C)nn2-c2ccccc2)c1C was read as BH1578 lux ind 0, PrPC surface inh 3, 3CLpro inhibitor 5, GDH-TPI counter-1 4, Mtb FBA inh 41*, Mtb FBA inh conf 52* and GDH-TPI counter-2 44*.
`COc1ccc(NS(=O)(=O)c2cn(C)cn2)cc1Cl` gave BH1578 lux ind 0, PrPC surface inh -4, 3CLpro inhibitor 4, GDH-TPI counter-1 -2 and Mtb FBA inh 1.
`CN(C(=O)c1cccs1)c1ccccc1C(=O)O` gave BH1578 lux ind 0, PrPC surface inh -1, 3CLpro inhibitor 2, GDH-TPI counter-1 8, Mtb FBA inh 27*, Mtb FBA inh conf 4 and GDH-TPI counter-2 3.
For Cc1cc(NC(=O)NCc2ccccc2)c(=O)n(Cc2ccc(F)cc2)c1 the results were BH1578 lux ind inactive, PrPC surface inh 3, 3CLpro inhibitor 2, GDH-TPI counter-1 15, Mtb FBA inh 28*, Mtb FBA inh conf 98* and GDH-TPI counter-2 83*.
Screening CCOCCCNC(=O)c1ccc2c(c1)ncn2C1CCCC1 returned BH1578 lux ind inactive, PrPC surface inh 9, 3CLpro inhibitor 2, GDH-TPI counter-1 5 and Mtb FBA inh 6.
Screening CCN(CC)S(=O)(=O)c1ccc(NC(=O)c2cc(-c3cccs3)nc3ccccc23)cc1 returned BH1578 lux ind inactive, PrPC surface inh -6, 3CLpro inhibitor -3, GDH-TPI counter-1 5 and Mtb FBA inh 5.
CC1(C)Cc2c(cnn2-c2ccccc2)-c2c1c1ccccc1n2CC(O)CBr (centres undefined) was read as BH1578 lux ind inactive, PrPC surface inh 3, 3CLpro inhibitor -1, GDH-TPI counter-1 0, Mtb FBA inh 31*, Mtb FBA inh conf 163* and GDH-TPI counter-2 107*.
CC1(C)Cc2c(C#N)c(NCC3CCCO3)nc(-c3ccco3)c2CO1 (centres undefined) was read as BH1578 lux ind inactive, PrPC surface inh -3, 3CLpro inhibitor 3, GDH-TPI counter-1 15, Mtb FBA inh 30*, Mtb FBA inh conf active and GDH-TPI counter-2 active.
Screening Nc1ccc(CN2CCOCC2)cc1 returned BH1578 lux ind -1, PrPC surface inh -1, 3CLpro inhibitor 0, GDH-TPI counter-1 3 and Mtb FBA inh 0.
